Bioassay records from PubChem.
TrxR1 substrate: is turned over as a substrate by rat TrxR1; purified TrxR1 substrate turnover, NADPH consumption readout; Potency, µM (top dose mostly 114 µM), for inactives: at the top dose activity change, negative = substrate turnover; 0.01% of 390,000 active; note: potency is the fitted concentration of half-maximal effect; % is set by controls: 0 for no effect and ±100 for the full control effect; nearly all actives have a fitted effect of over 50% in size
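Rat TrxR1, dispensed at 90 nM, was prereduced with 400 uM NADPH (final) for 5 min at ~22 deg C, then incubated with compound 15 min before 400 uM selenite. A first-read NADPH fluorescence drop versus no-compound background flagged substrates.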
PKM2 act: activators of human pyruvate kinase M2 | P14618 | purified PKM2, Kinase-Glo ATP luminescence, activation; response scale: 0% is enzyme alone, no compound | Potency, µM (titrated, usually from 57.5 µM), for inactives: at the highest dose activation, hits mostly activators | 0.34% of 260,000 active | AID 1631; note: potency is the fitted concentration of half-maximal effect; % is set by controls: 0 for no effect and ±100 for the full control effect; nearly all actives have a fitted effect of over 55% in size
Target sequence (P14618 whole entry, looked up): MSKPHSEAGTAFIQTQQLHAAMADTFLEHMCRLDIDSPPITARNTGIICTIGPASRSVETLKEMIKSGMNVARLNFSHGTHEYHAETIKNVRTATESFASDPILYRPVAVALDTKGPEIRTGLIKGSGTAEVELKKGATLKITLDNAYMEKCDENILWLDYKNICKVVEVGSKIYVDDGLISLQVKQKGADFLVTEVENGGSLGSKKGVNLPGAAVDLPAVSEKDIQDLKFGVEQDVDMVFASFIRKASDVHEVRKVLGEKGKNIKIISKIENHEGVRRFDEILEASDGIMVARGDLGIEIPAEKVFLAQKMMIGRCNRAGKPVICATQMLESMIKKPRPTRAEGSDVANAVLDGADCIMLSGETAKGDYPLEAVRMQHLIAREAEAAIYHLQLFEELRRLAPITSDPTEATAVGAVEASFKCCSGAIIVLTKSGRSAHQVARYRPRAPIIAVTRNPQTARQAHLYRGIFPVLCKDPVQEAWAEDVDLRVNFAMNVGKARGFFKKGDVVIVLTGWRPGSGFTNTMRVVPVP
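hPK-M2, >95% pure; 0.1 mM ADP / 0.5 mM PEP final; imidazole pH7.2 buffer w/ 7 mM MgCl2, 50 mM KCl; 1 h RT; Kinase-Glo lum. Intermediate enzyme activity for dual inhibitor/activator qHTS.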
GLS inh: blocks human kidney-isoform glutaminase activity; GLS enzymatic activity, qHTS titration; Potency, µM (titrated, usually from 45.5 µM), inactives show top-dose activity change, negative = inhibition, actives largely listed as inhibitors; 0.21% of 410,000 active; AID 624170; note: potency is the fitted concentration of half-maximal effect; % is set by controls: 0 for no effect and ±100 for the full control effect
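Two-point fluorescence kinetic (t0, 30 min RT) for hKGA; glutamate detected via glutamate oxidase–HRP–Amplex Red. Substrate: 1 mM L-glutamine solution; buffer 45 mM KH2PO4, pH 8.2.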
IDH1 R132H inh: human IDH1 R132H inhibition | O75874 | IDH1-R132H enzyme, NADPH consumption, diaphorase/resazurin fluorescence | Potency, µM (doses to about 76.6 µM), for inactives: top-dose activity change, negative = inhibition, hits mostly inhibitors | 0.093% of 390,000 active | AID 602179; note: potency is the fitted concentration of half-maximal effect; % is set by controls: 0 for no effect and ±100 for the full control effect; nearly all actives have a fitted effect of over 65% in size
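IDH1-R132H (0.5 ug/mL dispensed) in pH 7.5 Tris buffer was preincubated 30 min with compound, then given a substrate mix of 0.016 mM NADPH and 2 mM alpha-KG for 80 min at room temperature; remaining NADPH was read by diaphorase/resazurin fluorescence.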
TrxR1 inh: inhibitors of rat thioredoxin reductase 1; 1% of 390,000 active; AID 588453; recombinant rTrxR1, NADPH fluorescence consumption, selenite substrate; Potency, µM (doses to about 114 µM), without a hit: at the top dose activity change, negative = inhibition, usual class: inhibitors; note: potency is the fitted concentration of half-maximal effect; % is set by controls: 0 for no effect and ±100 for the full control effect; nearly all actives have a fitted effect of over 65% in size
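Rat TrxR1 (90 nM in the dispensed reagent) was pre-reduced with 400 uM NADPH for 5 min at room temperature, then incubated with compound for 15 min. After 400 uM selenite was added, NADPH fluorescence (Ex 340/Em 450 nm) was followed for 8 min.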
LDHA block: inhibitors of human lactate dehydrogenase A. P00338. purified LDHA, NADH/diaphorase-resazurin fluorescence; active compounds read low. activity change, % (values are at about 110 or 230 µM). 0.15% of 480,000 active. AID 1347041; in the data active = activity change below about -30%; inconclusive = mostly about -25% to -30%;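 note: plate controls were DMSO wells for no effect and wells without enzyme for full effect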
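Remaining NADH was detected by diaphorase (0.133 mg/mL) converting 37 µM resazurin to fluorescent resorufin, read at 0 and 20 minutes. The preceding 5-minute room-temperature reaction used 2 nM LDHA, 0.2 mM sodium pyruvate and 0.06 mM NADH at pH 7.4.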
IDH1 autofl: counter-screen for mutant IDH1 inhibitors: fluorescence interference | shares compounds with IDH1 R132H inh | Resorufin detection reagent fluorescence interference, cell-free | inhibition of signal, % at 51.2 µM | 750 tested, under 10 active | AID 623980;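 note: 0% = wells with normal resorufin and full inhibition = wells lacking resorufin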
WT IDH1 inh: selectivity of mutant IDH1 inhibitors: human wild-type IDH1 | shares compounds with IDH1 R132H inh | WT IDH1 enzyme, NADPH diaphorase/resazurin fluorescence | Potency, µM (series often up to 115 µM), inactives show at the top dose activity change, negative = inhibition, usual class: inhibitors | 9% of 750 active | AID 623995;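 note: potency is the fitted concentration of half-maximal effect; 0% = full WT IDH1 enzyme control and full inhibition = no enzyme wells; nearly all actives have a fitted effect of over 55% in size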
IDH1 R132H conf: confirmation of human mutant IDH1 inhibitors. shares compounds with IDH1 R132H inh. IDH1 R132H enzyme, NADPH diaphorase/resazurin fluorescence. Potency, µM (top dose mostly 76.6 µM), inactives show at the highest dose activity change, negative = inhibition, actives largely listed as inhibitors. 83% of 750 active. AID 624002; note: potency is the fitted concentration of half-maximal effect; nearly all actives have a fitted effect of over 50% in size
* marks the source's active call; other numbers are inactive results; ? = inconclusive; / = no result given; [ ] = another dose, or the depositor's remark. Compounds with a hit are over-represented: about 1.4% of the library has one in this group of screens. Unless noted, calls come from the whole dose curve; as a rule, active = well fitted curve in the direction sought with a large enough effect; inconclusive = small, poorly fitted or top-dose-only effect, or another doubt; inactive = no such curve, though single readings can be large; an effect the other way counts as inactive or inconclusive.

SMILES	TrxR1 substrate	PKM2 act	GLS inh	IDH1 R132H inh	TrxR1 inh	LDHA block	IDH1 autofl	WT IDH1 inh	IDH1 R132H conf
FC(F)(F)c1ccc2c(c1)N(CCCN1CCN(CCCl)CC1)c1ccccc1S2	1.5%	-1.0%	-6.6%	36.9µM*	-14.7%	-1.5	-6.9	-5.7%	8.91µM*
O=C(N/N=C/c1c(O)n(C2CCCCC2)c(=S)[nH]c1=O)c1ccccc1O	2.7%	/	1.5%	?	31.1%	-17.0	8.6	-4.7%	44.7µM*
COCCNC(=O)NC(=O)CCl	/	/	/	/	/	-5.0	/	/	/
Cc1[nH]c2ccccc2c1C(=O)C(C)NC(C)c1ccc(F)c(F)c1 (stereo not drawn)	/	/	/	/	/	0.0	/	/	/
O=c1c2ccccc2nc(/C=C/c2cccnc2)n1Cc1ccccc1	5.2%	-21.0%	?	41.4µM*	16.1%	-13.4	4.5	44.7µM*	25.1µM*
CCOC(=O)c1c(-n2c(C)cc(C=C3C(=O)NC(=O)NC3=O)c2C)sc2c1CCCC2	-13.4%	?	-2.2%	18.5µM*	-34.9%	-2.7	-4.5	28.2µM*	11.2µM*
COc1cc(C=C2C(=O)NC(=O)NC2=O)ccc1O	1.1%[57.1 µM]	8.8%	17.0%	2.7%	?	0.7	/	/	/
CCC(=O)Oc1ccc(C(=O)Nc2cccc(C(=O)c3ccccc3)c2)cc1	0.9%	-17.5%	10.6%	26.1µM*	0.8%	0.4	-4.8	4.8%	10µM*
CCCn1c(C)c(C(=O)OCc2ccccc2)c2cc(O)ccc21	/	/	/	/	/	17.2	/	/	/
CCC(=NCCO)c1c(O)n(-c2ccccc2)c(=O)[nH]c1=O	-7.7%	1.1%	19.0%	10.7%	-1.7%	-5.9	/	/	/
Cc1cc(C)cc(N2C(=O)NC(=O)C3(Cc4cc(C)ccc4N(C)C3)C2=O)c1 (stereo not drawn)	/	/	/	/	/	9.6	/	/	/
COCCCn1c(N)c(C(=O)Nc2sc3c(c2C(=O)OC)CCCC3)c2nc3ccccc3nc21	-6.3%[57.1 µM]	0.1%	-2.5%	?	24.3%	0.5	4.8	-3.2%	?
CCCCCc1nc2c(c(=O)c3ccccc3n2C)c(=O)n1C1CCCCCC1	-6.8%	7.1%	8.8%	10.4µM*	-13.0%	-7.7	-6.0	35.5µM*	5.01µM*
N[C@@H](Cc1ccc(N(CCCl)CCCl)cc1)C(=O)O	2.4%	/	11.1%	13.4%	?	-4.2	/	/	/
